From article PMC7862700, “An all-to-all approach to the identification of sequence-specific readers for epigenetic DNA modifications on cytosine” come the findings set out here.

Holding throughout (test): DAPPL (digital affinity profiling via proximity ligation, sequencing); 10 mM Tris-HCl pH 7.5, 50 mM NaCl, 1 mM DTT, 4% glycerol, room temperature, 30 min; GST-TFs on glutathione beads, 16-mer random dsDNA library, 0.1% formaldehyde crosslink after washing; high values mean tight binding
Assay [1] addresses T1, FLI1 (Homo sapiens, UniProt Q01543 1-452).
T1 sequence: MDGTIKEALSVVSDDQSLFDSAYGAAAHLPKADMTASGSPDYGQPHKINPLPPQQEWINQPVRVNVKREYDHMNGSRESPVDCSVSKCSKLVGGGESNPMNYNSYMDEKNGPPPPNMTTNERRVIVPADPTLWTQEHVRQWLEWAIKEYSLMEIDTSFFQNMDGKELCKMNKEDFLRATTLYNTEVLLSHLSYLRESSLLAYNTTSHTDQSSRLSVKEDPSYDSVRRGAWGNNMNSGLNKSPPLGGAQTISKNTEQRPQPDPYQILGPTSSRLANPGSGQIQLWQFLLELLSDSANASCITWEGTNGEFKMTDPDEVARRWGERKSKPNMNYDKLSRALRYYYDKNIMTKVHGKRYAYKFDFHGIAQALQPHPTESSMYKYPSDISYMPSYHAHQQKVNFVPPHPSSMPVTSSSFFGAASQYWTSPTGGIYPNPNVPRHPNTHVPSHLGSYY
Conditions: protein: recombinant; tags: N-terminal GST; dsDNA, one strand shown. The essentials:
(§1)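 Beads coated with glutathione captured GST-fused human transcription factors that had been expressed in yeast, and the factors were then given DNA barcodes and pooled with a tag-only sample. The pools were incubated with 200 nmole of a random double-stranded 16-mer DNA library in Tris/NaCl/DTT/glycerol buffer for 30 min at room temperature, washed, crosslinked with 0.1% formaldehyde and proximity-ligated with BsaI/T4 ligase at 37 °C for 1 h. PCR amplification and Illumina NextSeq500 sequencing came last. Binding signal is each hexamer's read frequency for a factor divided by its frequency for the tag-only sample.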

Assay [2] deals with T2, ELK1 (Homo sapiens, UniProt P19419 1-428).
T2 sequence: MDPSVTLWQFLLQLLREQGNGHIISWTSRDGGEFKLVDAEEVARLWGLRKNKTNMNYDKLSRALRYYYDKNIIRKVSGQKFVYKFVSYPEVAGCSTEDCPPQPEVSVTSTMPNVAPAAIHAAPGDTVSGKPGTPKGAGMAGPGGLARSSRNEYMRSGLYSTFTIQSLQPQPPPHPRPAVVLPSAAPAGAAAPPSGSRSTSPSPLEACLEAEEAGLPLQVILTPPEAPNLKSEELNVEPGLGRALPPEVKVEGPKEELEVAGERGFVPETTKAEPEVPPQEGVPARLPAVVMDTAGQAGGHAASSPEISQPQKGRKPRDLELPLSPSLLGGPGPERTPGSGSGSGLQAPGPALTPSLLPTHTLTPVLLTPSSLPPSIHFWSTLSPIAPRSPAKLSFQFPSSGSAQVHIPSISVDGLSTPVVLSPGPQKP
The settings on record: protein: recombinant; tags: N-terminal GST; dsDNA, one strand shown. An outline of the steps: as §1

In assay [3] the target is T3, GABPA (Homo sapiens, UniProt Q06546 1-454).
T3 sequence: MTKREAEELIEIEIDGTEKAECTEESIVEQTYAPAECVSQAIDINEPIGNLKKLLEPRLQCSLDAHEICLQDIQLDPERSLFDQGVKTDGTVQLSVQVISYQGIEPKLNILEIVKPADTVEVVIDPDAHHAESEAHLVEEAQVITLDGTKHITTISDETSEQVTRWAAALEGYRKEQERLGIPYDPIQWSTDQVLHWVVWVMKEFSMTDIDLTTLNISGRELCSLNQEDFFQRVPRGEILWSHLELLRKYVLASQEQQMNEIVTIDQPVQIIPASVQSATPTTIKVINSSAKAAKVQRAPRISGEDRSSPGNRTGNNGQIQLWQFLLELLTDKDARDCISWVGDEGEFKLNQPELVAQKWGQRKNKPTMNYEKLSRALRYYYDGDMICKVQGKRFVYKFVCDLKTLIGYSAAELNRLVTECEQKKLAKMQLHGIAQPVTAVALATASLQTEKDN
The settings on record: protein: recombinant; tags: N-terminal GST; dsDNA, one strand shown. An outline of the steps:
as §1

The target in assay [4] is T4, ERG (Homo sapiens, UniProt P11308 1-479).
T4 sequence: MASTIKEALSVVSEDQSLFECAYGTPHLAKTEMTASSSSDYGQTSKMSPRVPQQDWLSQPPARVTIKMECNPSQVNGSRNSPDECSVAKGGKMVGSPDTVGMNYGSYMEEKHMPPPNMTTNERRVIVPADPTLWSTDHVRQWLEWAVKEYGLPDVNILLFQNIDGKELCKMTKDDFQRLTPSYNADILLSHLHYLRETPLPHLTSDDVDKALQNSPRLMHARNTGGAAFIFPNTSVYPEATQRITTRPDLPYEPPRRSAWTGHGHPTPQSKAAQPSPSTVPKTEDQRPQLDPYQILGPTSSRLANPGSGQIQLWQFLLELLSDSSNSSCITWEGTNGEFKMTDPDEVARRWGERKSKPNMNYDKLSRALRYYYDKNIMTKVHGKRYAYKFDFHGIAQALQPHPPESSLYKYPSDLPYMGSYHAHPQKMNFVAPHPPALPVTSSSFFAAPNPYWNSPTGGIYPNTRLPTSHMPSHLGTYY
Conditions: protein: recombinant; tags: N-terminal GST; dsDNA, one strand shown. An outline of the steps:
as §1

Assay [5] has as its target ELF1 (Homo sapiens, UniProt P32519 1-619). The settings on record: protein: recombinant; tags: N-terminal GST; dsDNA, one strand shown. An outline of the steps: as §1
In assay [6] the target is T5, EHF (Homo sapiens, UniProt Q9NZC4 1-300).
T5 sequence: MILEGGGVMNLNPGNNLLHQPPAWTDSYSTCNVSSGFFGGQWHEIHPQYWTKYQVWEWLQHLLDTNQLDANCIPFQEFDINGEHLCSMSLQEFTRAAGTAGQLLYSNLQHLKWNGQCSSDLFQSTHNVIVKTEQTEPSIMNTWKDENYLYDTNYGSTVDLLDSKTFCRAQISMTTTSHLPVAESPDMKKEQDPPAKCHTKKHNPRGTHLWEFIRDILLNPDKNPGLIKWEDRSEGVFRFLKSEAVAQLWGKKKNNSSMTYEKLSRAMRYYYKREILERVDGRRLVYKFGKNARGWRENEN
The settings on record: protein: recombinant; tags: N-terminal GST; dsDNA, one strand shown. An outline of the steps: as §1

Assay [7] deals with SPI1 (Homo sapiens, UniProt P17947 1-270). Conditions: protein: recombinant; tags: N-terminal GST; dsDNA, one strand shown. The essentials:
as §1

For assay [8], the target named is SPIB (Homo sapiens, UniProt Q01892 1-262). The settings on record: protein: recombinant; tags: N-terminal GST; dsDNA, one strand shown. The essentials:
as §1

Assay [9] addresses T6, FEV (Homo sapiens, UniProt Q99581 1-238).
T6 sequence: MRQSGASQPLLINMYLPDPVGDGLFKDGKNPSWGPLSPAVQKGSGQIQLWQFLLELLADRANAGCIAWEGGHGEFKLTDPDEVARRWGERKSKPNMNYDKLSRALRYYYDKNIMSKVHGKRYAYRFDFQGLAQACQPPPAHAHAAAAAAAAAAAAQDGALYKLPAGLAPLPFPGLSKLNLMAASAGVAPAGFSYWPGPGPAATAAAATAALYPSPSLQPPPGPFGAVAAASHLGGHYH
The settings on record: protein: recombinant; tags: N-terminal GST; dsDNA, one strand shown. The essentials:
as §1

In assay [10] the target is ETV5 (Homo sapiens, UniProt P41161 1-510). The settings on record: protein: recombinant; tags: N-terminal GST; dsDNA, one strand shown. The essentials:
as §1

Assay [11] has as its target HSF1 (Homo sapiens, UniProt Q00613 1-529). The settings on record: protein: recombinant; tags: N-terminal GST; chain copies: 3; dsDNA, one strand shown. The essentials: as §1
Assay [12] concerns the target T7, SPIC (Homo sapiens, UniProt Q8N5J4 1-248).
T7 sequence: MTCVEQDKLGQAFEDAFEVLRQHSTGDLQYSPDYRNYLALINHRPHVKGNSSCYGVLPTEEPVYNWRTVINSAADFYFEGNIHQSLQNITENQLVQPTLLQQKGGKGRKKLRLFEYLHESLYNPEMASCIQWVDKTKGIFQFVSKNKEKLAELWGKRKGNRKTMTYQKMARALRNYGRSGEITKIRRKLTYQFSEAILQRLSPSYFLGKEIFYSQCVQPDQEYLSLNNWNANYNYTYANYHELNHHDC
The settings on record: protein: recombinant; tags: N-terminal GST; dsDNA, one strand shown. The essentials:
as §1

The target in assay [13] is ELF4 (Homo sapiens, UniProt Q99607 1-663). The settings on record: protein: recombinant; tags: N-terminal GST; dsDNA, one strand shown. An outline of the steps:
as §1

In assay [14] the target is T8, ETV2 (Homo sapiens, UniProt O00321 1-342).
T8 sequence: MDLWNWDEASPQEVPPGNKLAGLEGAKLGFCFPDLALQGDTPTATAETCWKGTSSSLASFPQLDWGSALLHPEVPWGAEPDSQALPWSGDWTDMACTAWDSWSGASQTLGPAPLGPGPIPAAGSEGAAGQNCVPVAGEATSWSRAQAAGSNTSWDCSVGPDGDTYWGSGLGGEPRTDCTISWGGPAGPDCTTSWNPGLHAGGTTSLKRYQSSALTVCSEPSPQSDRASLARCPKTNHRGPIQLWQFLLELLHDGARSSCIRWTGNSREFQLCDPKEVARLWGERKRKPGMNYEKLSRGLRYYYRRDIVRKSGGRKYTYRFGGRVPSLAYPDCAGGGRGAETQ
The settings on record: protein: recombinant; tags: N-terminal GST; dsDNA, one strand shown. The essentials:
as §1

In assay [15] the target is T9, ELF3 (Homo sapiens, UniProt P78545 1-371).
T9 sequence: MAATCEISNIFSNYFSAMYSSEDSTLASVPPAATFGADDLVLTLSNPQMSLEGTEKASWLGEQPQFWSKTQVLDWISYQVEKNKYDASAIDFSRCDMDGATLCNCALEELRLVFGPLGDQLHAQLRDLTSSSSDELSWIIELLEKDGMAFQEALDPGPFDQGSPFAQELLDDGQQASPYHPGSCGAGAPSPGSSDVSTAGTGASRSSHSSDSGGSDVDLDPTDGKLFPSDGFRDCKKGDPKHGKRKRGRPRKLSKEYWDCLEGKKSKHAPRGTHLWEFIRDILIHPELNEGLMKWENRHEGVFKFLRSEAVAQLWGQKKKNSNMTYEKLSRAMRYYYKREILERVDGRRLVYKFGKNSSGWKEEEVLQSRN
Conditions: protein: recombinant; tags: N-terminal GST; dsDNA, one strand shown. An outline of the steps: as §1

The target of assay [16] is ETV1 (Homo sapiens, UniProt P50549 1-477). The settings on record: protein: recombinant; tags: N-terminal GST; dsDNA, one strand shown. An outline of the steps:
as §1

Sequence of ETV5 (P41161 whole entry): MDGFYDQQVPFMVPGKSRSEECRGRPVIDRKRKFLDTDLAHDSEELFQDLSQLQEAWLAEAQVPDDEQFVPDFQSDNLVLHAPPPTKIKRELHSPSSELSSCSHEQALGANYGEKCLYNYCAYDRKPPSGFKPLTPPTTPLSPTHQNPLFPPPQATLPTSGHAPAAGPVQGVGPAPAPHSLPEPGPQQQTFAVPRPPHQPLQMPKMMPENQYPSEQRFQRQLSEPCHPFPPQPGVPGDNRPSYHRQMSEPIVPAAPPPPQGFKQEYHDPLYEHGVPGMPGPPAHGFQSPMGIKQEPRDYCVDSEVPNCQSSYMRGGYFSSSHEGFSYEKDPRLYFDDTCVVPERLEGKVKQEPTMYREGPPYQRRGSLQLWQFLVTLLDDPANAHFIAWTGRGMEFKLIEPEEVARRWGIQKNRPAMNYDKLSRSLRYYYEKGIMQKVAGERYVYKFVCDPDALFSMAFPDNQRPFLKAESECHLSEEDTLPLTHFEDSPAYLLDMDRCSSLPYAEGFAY
Sequence of SPIB (Q01892 whole entry): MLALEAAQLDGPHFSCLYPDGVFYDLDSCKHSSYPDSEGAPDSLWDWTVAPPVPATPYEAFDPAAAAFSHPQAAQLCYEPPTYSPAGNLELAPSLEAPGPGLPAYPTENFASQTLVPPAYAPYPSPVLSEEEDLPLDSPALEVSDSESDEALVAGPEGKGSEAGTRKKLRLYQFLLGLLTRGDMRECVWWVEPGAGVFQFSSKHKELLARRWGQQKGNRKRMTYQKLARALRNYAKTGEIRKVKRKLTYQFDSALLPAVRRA
Sequence of ELF4 (Q99607 whole entry): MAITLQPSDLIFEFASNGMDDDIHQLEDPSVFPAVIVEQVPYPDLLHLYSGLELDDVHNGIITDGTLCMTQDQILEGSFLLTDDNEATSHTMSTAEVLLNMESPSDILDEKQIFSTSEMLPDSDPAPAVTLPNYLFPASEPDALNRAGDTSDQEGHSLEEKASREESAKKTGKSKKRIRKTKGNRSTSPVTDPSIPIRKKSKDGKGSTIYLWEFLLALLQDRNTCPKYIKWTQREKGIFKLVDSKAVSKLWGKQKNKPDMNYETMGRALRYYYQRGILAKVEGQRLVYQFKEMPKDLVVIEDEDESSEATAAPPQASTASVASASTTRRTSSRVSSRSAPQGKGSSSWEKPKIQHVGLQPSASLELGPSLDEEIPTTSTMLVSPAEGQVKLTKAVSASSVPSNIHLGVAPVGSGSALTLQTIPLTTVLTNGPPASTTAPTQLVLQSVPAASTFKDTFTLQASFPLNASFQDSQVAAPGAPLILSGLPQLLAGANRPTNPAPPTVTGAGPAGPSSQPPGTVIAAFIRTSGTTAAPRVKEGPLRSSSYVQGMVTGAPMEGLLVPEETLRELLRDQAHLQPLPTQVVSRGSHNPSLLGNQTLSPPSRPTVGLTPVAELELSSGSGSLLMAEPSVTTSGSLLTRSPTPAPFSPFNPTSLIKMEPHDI
Sequence of ETV1 (P50549 whole entry): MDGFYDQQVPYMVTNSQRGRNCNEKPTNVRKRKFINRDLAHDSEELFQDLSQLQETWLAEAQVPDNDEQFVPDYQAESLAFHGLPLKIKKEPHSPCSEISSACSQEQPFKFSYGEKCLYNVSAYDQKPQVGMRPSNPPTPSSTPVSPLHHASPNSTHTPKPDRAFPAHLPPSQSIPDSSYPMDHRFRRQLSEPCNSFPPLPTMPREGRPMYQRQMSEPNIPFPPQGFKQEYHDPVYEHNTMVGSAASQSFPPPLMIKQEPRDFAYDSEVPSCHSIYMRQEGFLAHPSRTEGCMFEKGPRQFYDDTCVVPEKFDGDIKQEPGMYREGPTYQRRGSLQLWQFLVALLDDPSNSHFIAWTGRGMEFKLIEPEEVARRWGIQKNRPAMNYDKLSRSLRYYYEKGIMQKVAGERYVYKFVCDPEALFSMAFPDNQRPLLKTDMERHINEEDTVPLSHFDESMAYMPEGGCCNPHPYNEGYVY
Sequence of HSF1 (Q00613 whole entry): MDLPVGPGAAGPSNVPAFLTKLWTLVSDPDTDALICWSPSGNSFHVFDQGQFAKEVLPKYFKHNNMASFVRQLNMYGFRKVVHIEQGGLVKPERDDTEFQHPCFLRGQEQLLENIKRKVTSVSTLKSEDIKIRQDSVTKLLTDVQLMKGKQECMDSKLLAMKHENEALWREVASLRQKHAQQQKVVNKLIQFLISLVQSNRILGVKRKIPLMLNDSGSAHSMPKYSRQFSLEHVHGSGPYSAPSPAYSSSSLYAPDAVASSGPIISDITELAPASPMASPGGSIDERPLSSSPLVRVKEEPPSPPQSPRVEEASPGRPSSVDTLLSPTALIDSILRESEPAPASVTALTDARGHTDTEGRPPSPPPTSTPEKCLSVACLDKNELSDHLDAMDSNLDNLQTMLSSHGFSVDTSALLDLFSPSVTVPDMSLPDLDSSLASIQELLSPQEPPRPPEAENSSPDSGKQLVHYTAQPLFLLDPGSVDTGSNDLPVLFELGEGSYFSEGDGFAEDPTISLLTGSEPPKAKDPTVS
Sequence of ELF1 (P32519 whole entry): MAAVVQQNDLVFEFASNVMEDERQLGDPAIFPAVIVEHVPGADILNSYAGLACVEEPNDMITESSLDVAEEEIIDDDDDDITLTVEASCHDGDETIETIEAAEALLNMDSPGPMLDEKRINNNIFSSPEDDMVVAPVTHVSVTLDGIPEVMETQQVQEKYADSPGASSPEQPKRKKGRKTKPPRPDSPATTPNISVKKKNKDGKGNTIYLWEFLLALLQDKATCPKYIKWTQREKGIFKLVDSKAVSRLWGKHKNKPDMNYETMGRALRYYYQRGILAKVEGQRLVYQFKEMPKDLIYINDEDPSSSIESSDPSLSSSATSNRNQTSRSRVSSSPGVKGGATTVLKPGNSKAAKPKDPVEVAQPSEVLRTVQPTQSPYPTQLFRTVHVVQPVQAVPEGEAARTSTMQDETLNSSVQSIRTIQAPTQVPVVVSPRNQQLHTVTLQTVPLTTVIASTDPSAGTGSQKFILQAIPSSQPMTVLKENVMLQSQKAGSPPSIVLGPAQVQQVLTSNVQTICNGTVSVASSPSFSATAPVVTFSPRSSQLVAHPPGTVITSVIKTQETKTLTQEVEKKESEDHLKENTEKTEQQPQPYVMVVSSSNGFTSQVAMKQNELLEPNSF

With GCTCTG, the binding signal is 1.18 fold enrichment (6-mer frequency, TF over GST control) in assay [1]; 1.26 fold enrichment (6-mer frequency, TF over GST control) in [2]; 1.03 fold enrichment (6-mer frequency, TF over GST control) in [3]; 1.01 fold enrichment (6-mer frequency, TF over GST control) in assay [4]; 1.08 fold enrichment (6-mer frequency, TF over GST control) in assay [5]; 1.15 fold enrichment (6-mer frequency, TF over GST control) in assay [6]. For the same sequence, the binding signal in assay [7] was 1.11 fold enrichment (6-mer frequency, TF over GST control); in assay [8], 1.1 fold enrichment (6-mer frequency, TF over GST control); in assay [9], 1.25 fold enrichment (6-mer frequency, TF over GST control); in assay [10], 1.15 fold enrichment (6-mer frequency, TF over GST control); in assay [11], 1.08 fold enrichment (6-mer frequency, TF over GST control); in assay [12] it was 1.18 fold enrichment (6-mer frequency, TF over GST control). Besides, the binding signal is 1.17 fold enrichment (6-mer frequency, TF over GST control) in assay [13]; 1 fold enrichment (6-mer frequency, TF over GST control) in assay [14]; 1.04 fold enrichment (6-mer frequency, TF over GST control) in assay [15]; 1.28 fold enrichment (6-mer frequency, TF over GST control) in assay [16].
